We go through 17 compounds from PubChem BioAssay.

Experiment [1] concerns XIP peptide (Xip251-270) binding. Briefly: small-molecule binders of XIP peptide, primary screen, biochemical, small-molecule microarray, fluorescence 635/667 nm, 0.1 µg/mL protein (AID 1182). To be noted: fluorescent protein binding, 635 nm, higher = more signal, called active from +8 up or from −8 down.
The test system of another experiment is XIP peptide (Xip251-270). Nature of the experiment: small-molecule binders of XIP peptide, primary screen, biochemical, small-molecule microarray, fluorescence 635/667 nm, 0.5 µg/mL protein (AID 1183). The note with it: small-molecule microarray binding, fluorescence 635 nm; higher = more signal.
Experiment [2] is described as follows: Plasmodium falciparum growth inhibition, primary screen, strain 3D7, DAPI fluorescence, 100 nL (AID 1184).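 Further: parasites grown inside human red blood cells in medium with human serum.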 The note with it: P. falciparum 3D7 growth, 3 d, higher = more signal.
Experiment [3] addresses Homeobox protein Hox-A13 (Mus musculus) (UniProt Q62424). Nature of the experiment: inhibitors of HoxA13-DNA binding, primary screen, biochemical, fluorescence polarization, labeled oligonucleotide (AID 1185). The note with it: 15 min, higher = more signal, called active from +8 up or from −8 down. Background: Polarisation of emitted light reports the rotation of a fluorescent probe.

Experiment [4] in a line: inhibitors of hydroxyurea-induced Chk1 phosphorylation, primary screen, imaging, HeLa, phospho-Chk1 antibody, percent positive cells (AID 1186). To be noted: hydroxyurea-induced phospho-Chk1 immunofluorescence imaging, higher = more signal.
Experiment [5] in a line: inhibitors of hydroxyurea-induced Chk1 phosphorylation, primary screen, imaging, HeLa, phospho-Chk1 nuclear intensity (AID 1187). To be noted: hydroxyurea-induced phospho-Chk1 immunofluorescence imaging, higher = more signal.

Active and inactive are the calls of the source. Unless noted, how the calls were made is not given here.

Chain of Homeobox protein Hox-A13 (Mus musculus) (Q62424 whole entry, looked up): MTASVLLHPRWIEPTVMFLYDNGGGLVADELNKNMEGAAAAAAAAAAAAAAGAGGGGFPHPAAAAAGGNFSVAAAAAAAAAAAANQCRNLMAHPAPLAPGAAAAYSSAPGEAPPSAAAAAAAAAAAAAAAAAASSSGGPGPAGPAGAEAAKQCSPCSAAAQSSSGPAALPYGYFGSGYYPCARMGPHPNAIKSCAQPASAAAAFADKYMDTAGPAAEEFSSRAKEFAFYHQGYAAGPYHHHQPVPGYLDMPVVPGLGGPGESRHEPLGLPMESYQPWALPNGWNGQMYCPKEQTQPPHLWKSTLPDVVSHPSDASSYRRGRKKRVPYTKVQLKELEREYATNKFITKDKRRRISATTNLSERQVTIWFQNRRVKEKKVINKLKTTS

As for `COCCOC(=O)N1C(=O)[C@@]2(c3cc(C#Cc4ccc(OC)cc4)ccc31)[C@H](c1ccc(O)cc1)N1[C@H](c3ccccc3)[C@H](c3ccccc3)OC(=O)[C@H]1[C@@H]2C(=O)N1CCN(c2ncccn2)CC1`, the composite z-score in experiment [1] was 0.164 (inactive); in the experiment on XIP peptide (Xip251-270), 0.596. Moreover, the z-score in experiment [2] is -1.86; in experiment [3] it was -0.821 (inactive); in experiment [4], 0.187 (inactive); in experiment [5], 0.302 (inactive).

As to `CS(=O)(=O)CCOC(=O)C1=CC(c2ccc(CO)cc2)=CC(c2cccs2)N(Cc2cccc(OC(F)(F)F)c2)C=C1C(=O)OCCS(C)(=O)=O` (configuration not stated), the composite z-score in experiment [1] was 0.276 (inactive); with XIP peptide (Xip251-270) it was 0.514. Also, the z-score in experiment [2] is -2.5; in experiment [3], -4.18 (inactive); in experiment [4], 0.552 (inactive); in experiment [5], 0.377 (inactive).

In the case of `CN(C)CCCC[C@@H]1NC(=O)[C@@H]2C[C@H](C(=O)NCCCCCCN)[C@H](c3ccc(O)cc3)N2C1=O`, the composite z-score in experiment [1] is 0.674 (inactive); with XIP peptide (Xip251-270), 0.0252. The z-score in experiment [2] is 0.0094; in experiment [3], -2.65 (inactive); in experiment [4] it was 0.136 (inactive); in experiment [5] it was -0.366 (inactive).

For `C=CCN1C(=O)[C@@]2(O[C@@H](CCO)[C@H]([Si](C)(C)c3ccc(OC)cc3)[C@H]2C)c2cc(NC(C)=O)ccc21`, the composite z-score in experiment [1] was 0.149 (inactive); with XIP peptide (Xip251-270), 0.258. Also, the z-score in experiment [2] was -2.74; in experiment [3], -6.52 (inactive); in experiment [4] it was -0.0604 (inactive); in experiment [5] it was 0.348 (inactive).

As to `Cc1ccc(N2C(=O)c3ccccc3[C@](C)(C(=O)NCCN3CCOCC3)[C@@H]2c2ccc(CO)cc2)nc1`, the composite z-score in experiment [1] was -0.772 (inactive); in the experiment on XIP peptide (Xip251-270), 0.471. For the same compound, the z-score in experiment [2] was -0.855; in experiment [3] it was -1.9 (inactive); in experiment [4] it was -0.217 (inactive); in experiment [5], -0.163 (inactive).

As for `Cn1c2c(c3ccccc31)C(=O)C1NC2C=CC1(C)C(=O)OCc1ccccc1` (configuration not stated), the composite z-score in experiment [1] is -0.605 (inactive); with XIP peptide (Xip251-270), -0.416. In addition, the z-score in experiment [2] was -0.502; in experiment [3], -3.9 (inactive); in experiment [4], -0.3 (inactive); in experiment [5] it was -0.512 (inactive).

For the compound `O=C1O[C@H](c2ccccc2)[C@H](c2ccccc2)N2[C@H]1[C@@H](C(=O)NC[C@H](O)c1ccccc1)[C@]1(C(=O)Nc3ccc(C#CC4=CCCCC4)cc31)[C@H]2c1ccc(O)cc1`, the composite z-score was 0.447 (inactive) in experiment [1] and 0.766 with XIP peptide (Xip251-270). Moreover, the z-score in experiment [2] was -1.53; in experiment [3], 0.685 (inactive); in experiment [4] it was 0.577 (inactive); in experiment [5], 1.25 (inactive).

In the case of `Cc1ccc(C(C)CC(O)C2C=CC3C(=O)NC(=O)C3N2Nc2ccccn2)o1` (configuration not stated), the composite z-score is 0.673 (inactive) in experiment [1] and 0.881 with XIP peptide (Xip251-270). Moreover, the z-score in experiment [2] was 0.281; in experiment [3] it was -2.14 (inactive); in experiment [4], 0.333 (inactive); in experiment [5] it was 0.0304 (inactive).

For the compound `C=CCC(OC(C)=O)[C@@H]1[C@@H](N(Cc2ccc(-c3ccccc3)cc2)C(=O)c2ccc(C)cc2)c2cc(OCCCO)ccc2N1C(=O)Cc1ccc(OC)cc1` (some centres not stated), the figures for the composite z-score (in experiment [1]; with XIP peptide (Xip251-270)) were 0.0129 (inactive) and 0.703, respectively. The z-score in experiment [2] was -1.18; in experiment [3], -0.664 (inactive); in experiment [4], -0.793 (inactive); in experiment [5], -0.677 (inactive).

On to `COc1ccc(C#Cc2ccc3c(c2)[C@]2(C(=O)N3)[C@H](C(=O)N3CCN(c4ncccn4)CC3)[C@H]3C(=O)O[C@H](c4ccccc4)[C@H](c4ccccc4)N3[C@@H]2c2ccc(O)cc2)cc1`, for which the composite z-score in experiment [1] is -0.219 (inactive); in the experiment with XIP peptide (Xip251-270) it was 0.734. In addition, the z-score in experiment [2] was -1.08; in experiment [3] it was -0.983 (inactive); in experiment [4], -0.247 (inactive); in experiment [5], -0.298 (inactive).

For the compound `O=C1O[C@@H](c2ccccc2)[C@@H](c2ccccc2)N2[C@@H](c3ccc(O)cc3)[C@]3(C(=O)Nc4ccccc43)[C@@H](C(=O)N3CCCCCCC3)[C@H]12`, the values for the composite z-score (in experiment [1]; in the experiment on XIP peptide (Xip251-270)) were 3.19 (inactive) and 0.862, respectively. Further, the z-score is -1.54 in experiment [2], 3.1 (inactive) in experiment [3], 0.242 (inactive) in experiment [4] and 0.883 (inactive) in experiment [5].

Consider `Cc1cc(C)c(C(O)C2C=CC3C(=O)NC(=O)C3N2Nc2ccccn2)c(C)c1` (configuration not stated), for which the composite z-score in experiment [1] was 0.702 (inactive); in the experiment with XIP peptide (Xip251-270) it was 0.103. Further, the z-score is -0.261 in experiment [2], -3.34 (inactive) in experiment [3], 0.321 (inactive) in experiment [4] and -0.0098 (inactive) in experiment [5].

`COCCCNC(=O)[C@@]1(Sc2ccc(C)cc2)CC(=O)N(Cc2ccccc2)[C@@H]1c1ccc(CO)cc1`: the values for the composite z-score (in experiment [1]; with XIP peptide (Xip251-270)) were -0.496 (inactive) and 0.841, respectively. For the same compound, the z-score in experiment [2] is -0.471; in experiment [3] it was -2.81 (inactive); in experiment [4], -0.24 (inactive); in experiment [5], -0.283 (inactive).

With `C#C[C@H]1Oc2ccccc2S(=O)(=O)N2CCC[C@@H]12`, the composite z-score was -0.267 (inactive) in experiment [1] and -0.286 in the experiment on XIP peptide (Xip251-270). Moreover, the z-score was 0.562 in experiment [2], -1.15 (inactive) in experiment [3], 0.528 (inactive) in experiment [4] and 0.526 (inactive) in experiment [5].

On to `CC(c1ccccc1)C(O)C1C=CC2C(=O)N(Cc3ccccc3)C(=O)C2N1n1cnnc1` (configuration not stated), for which the composite z-score was -0.429 (inactive) in experiment [1] and 0.908 in the experiment on XIP peptide (Xip251-270). Further, the z-score in experiment [2] is -0.864; in experiment [3], -1.93 (inactive); in experiment [4] it was 0.106 (inactive); in experiment [5], -0.634 (inactive).

As to `CC(C)N1C(=O)c2ccccc2[C@](C)(C(=O)NC2CC2)[C@@H]1c1ccc(CO)cc1`, the composite z-score in experiment [1] was -0.318 (inactive); with XIP peptide (Xip251-270) it was 0.0807. For the same compound, the z-score in experiment [2] is -0.335; in experiment [3], -1.64 (inactive); in experiment [4], -0.119 (inactive); in experiment [5], 0.0866 (inactive).

In the case of `CN1C(=O)C2C(C1=O)C1C=C(c3ccc(CO)cc3)C2C(C2CC2)N1Cc1sc2ccccc2c1Cl` (configuration not stated), the composite z-score in experiment [1] was 0.406 (inactive); in the experiment on XIP peptide (Xip251-270) it was 0.745. Moreover, the z-score is -1.9 in experiment [2], -3.23 (inactive) in experiment [3], 0.21 (inactive) in experiment [4] and 0.442 (inactive) in experiment [5].
